Screens as filed in PubChem BioAssay.
Sampled rows, rich in hits. Any-hit rate of the full collection: about 10%.
JMJD2A Tudor inh = JMJD2A Tudor domain (human) inhibition; O75164; AlphaScreen JMJD2A-Tudor / H3K4me3 peptide binding; Potency, µM (doses to about 114 µM), most hits filed as inhibitors; 4.4% of 390,000 active; further: nearly all actives have a fitted effect of over 50% in size
BAZ2B block = BAZ2B (human) inhibition. Q9UIF8. AlphaScreen BAZ2B-H3K14Ac peptide displacement. Potency, µM (doses to about 114 µM), most hits filed as inhibitors. 4.4% of 360,000 active; further: nearly all actives have a fitted effect of over 60% in size
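Complex of BAZ2B and biotin-H3K14Ac (50 nM apiece) forms over 30 min at RT, then faces library compounds up to 110 uM for another 30 min; AlphaScreen beads added, 20 min dark incubation, luminescence read.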
HP1b chromo inh = inhibitors of HP1-beta chromodomain binding to methylated histone tails | Potency, µM (doses to about 114 µM), most hits filed as inhibitors | AlphaScreen HP1-beta / biotin-H3K9me3 peptide binding | P83916 | 0.56% of 390,000 active; further: nearly all actives have a fitted effect of over 70% in size
Target sequence (P83916 whole entry, looked up): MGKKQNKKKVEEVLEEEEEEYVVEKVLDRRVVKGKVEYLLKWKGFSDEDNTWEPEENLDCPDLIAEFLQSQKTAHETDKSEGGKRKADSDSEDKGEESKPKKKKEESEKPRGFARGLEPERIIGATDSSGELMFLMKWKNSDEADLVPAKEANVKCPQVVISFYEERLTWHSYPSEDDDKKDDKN
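HP1-beta protein (50 nM final) preincubated 30 min at room temperature with biotinylated H3(1-18)K9me3 peptide (50 nM) in PBS pH 7.4, 0.01% Tween-20, then compound added for 30 min. AlphaScreen streptavidin donor/nickel chelate acceptor beads (10 ug/mL final), 30 min dark, luminescence read.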
CtBP-E1A blk = CtBP/E1A binding inhibition; AlphaScreen GST-E1A/His-CtBP binding, 1536-well; stronger effect = lower value; activity change, % (test concentration not listed); 0.49% of 340,000 active; in the data active means activity change below about -65%; inconclusive means mostly about -30% to -63%
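GST-E1A and His-tagged CtBP (125 nM each as 5X stock) were preincubated with pin-transferred compound for 2 h at 37 °C in the dark, then glutathione donor and nickel acceptor beads were added for 1 h before AlphaScreen reading.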
Six1-Eya2 inh = inhibitors of human Six1/Eya2 interaction. Q15475+O00167. AlphaScreen GST-Six1/His-Eya2 binding, biochemical; stronger effect = lower value. activity change, % (test concentration not listed). 0.56% of 360,000 active. AID 651725; in the data active means activity change below about -65%; inconclusive means mostly about -30% to -63%
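Homogeneous AlphaScreen proximity assay pairing GST-Six1 with His-tagged Eya2 (added as 5X mix: 250 nM and 500 nM) in 50 mM Tris pH 8.0, 300 mM NaCl, 1 mM TCEP. Glutathione donor and nickel acceptor beads; 1 h, 37 °C, dark.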
G9a inh = inhibitors of human histone lysine methyltransferase G9a; G9a H3K9 monomethylation, AlphaScreen, 2 h; Potency, µM (highest dose often 102 µM), hits mostly inhibitors; Q96KQ7; AID 504332; 8.8% of 350,000 active; further: nearly all actives have a fitted effect of over 75% in size
Target sequence (Q96KQ7 913-1193 limits assumed): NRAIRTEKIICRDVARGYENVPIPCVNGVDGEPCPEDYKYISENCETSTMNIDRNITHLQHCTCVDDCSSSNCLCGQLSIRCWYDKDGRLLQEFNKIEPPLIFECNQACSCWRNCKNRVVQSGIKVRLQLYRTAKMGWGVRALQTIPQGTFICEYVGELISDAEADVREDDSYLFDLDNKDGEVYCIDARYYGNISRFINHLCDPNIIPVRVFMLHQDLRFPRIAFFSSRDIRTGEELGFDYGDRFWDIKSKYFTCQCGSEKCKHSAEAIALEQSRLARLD
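G9a (20 nM) preincubated 15 min RT with compounds, then 500 nM biotinylated H3K9 peptide and 20 uM SAM added; 2 h RT reaction. Monomethyl-H3K9 product detected by AlphaScreen with anti-H3K9me1 antibody, streptavidin donor and anti-rabbit IgG acceptor beads.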
A number is an active result; - = inactive; ? = inconclusive; . = no result given; ! = not active in a repeat; [ ] = remark or other dose. Unless noted, the call rests on the fitted dose curve; in most records, active means well fitted inhibition curve with a large enough effect; inconclusive means small, poorly fitted or top-dose-only effect; inactive means no such curve, though single readings can be large or run the other way.

SMILES | JMJD2A Tudor inh | BAZ2B block | HP1b chromo inh | CtBP-E1A blk | Six1-Eya2 inh | G9a inh
O=C(NC(=S)N1CCCCCC1)c1cccc([N+](=O)[O-])c1 | - | ? | - | - | - | -[2.33 µM]
CCOC(=O)c1c(-c2ccc(C)cc2)csc1NC(=O)/C(C#N)=C/c1ccc(O)c(OC)c1 | - | ? | - | - | - | -
Cc1nn(C(C)(C)C)c(OC(=O)C(C)(C)C)c1Sc1ccccc1 | - | - | - | . | . | -
Cc1cc(C)n(Cc2ccc(C(=O)Nc3cccc(Br)c3)o2)n1 | - | - | - | - | - | 79µM
CC(C)OC(=O)c1cc2c(ccn2C)n1CC(=O)N(Cc1ccccc1)c1ccccc1 | 18µM | 25µM | ? | - | - | 25µM
O=C(NN=Cc1ccc(F)cc1)c1cccc(S(=O)(=O)N2CCCC2)c1 | - | . | - | - | - | .
COc1ccc(NC(=O)CN(CC(=O)Nc2ccc(OC)cc2)C(C)(C)CO)cc1 | - | - | - | - | - | 71µM
CC(C)c1ccc(C2CC(=O)N3CN(C)CSC3=C2C#N)cc1 (centres undefined) | ? | - | ? | - | - | 1.6µM
O=C(/C=C/c1ccccc1[N+](=O)[O-])Oc1ccccc1 | . | ? | . | . | . | 70.8µM
CC(C)CNC(=O)C1=CC(c2ccc3c(c2)OCO3)=NS(=O)(=O)N1C | - | - | - | . | . | ?
COc1ccc(-c2cc(C(=O)N3CCN(c4ncccn4)CC3)c3ccccc3n2)c(OC)c1 | - | - | - | - | - | ?
COc1ccc(NC(=O)c2ccc3c(SCC(=O)O)c4c(nc3c2)CCCC4)cc1Cl | . | - | . | . | . | ?
CCN(CC)c1ccc(NC(=O)CC2Oc3ccccc3NC2=O)c(C)c1 (centres undefined) | - | - | - | - | - | 10µM
COCCCN1C(=O)C(=O)/C(=C(/O)c2ccccc2)C1c1ccc(N(C)C)cc1 (centres undefined) | ? | ? | - | - | - | 45µM
Cc1ccc(-n2cc(CNCCc3ncc(C)[nH]3)c(-c3ccc(F)cc3)n2)cc1 | 56µM | ? | - | - | - | -
Clc1cccc(C2=NC(c3cccs3)=Nc3ccc(Br)cc3N2)c1 | ? | - | ? | . | . | -
O=C(O)c1ccc(N[C@@H]2OC[C@@H](O)[C@@H](O)[C@@H]2O)cc1 | . | . | . | . | . | -[12.7 µM]
Cc1ccc(S(=O)(=O)N2CCOCC2)cc1NC(=O)CNC(C)c1ccccc1 (centres undefined) | 1.3µM | . | ? | - | - | .
Cn1cc(-c2nc3cncnc3n(Cc3ccc(F)cc3)c2=O)c2ccccc21 | . | . | . | . | . | -[0.501 µM]
CCOc1ccc(N2C(=O)/C(=C/c3cccs3)N(CC(=O)OC)C2=S)cc1 | - | - | - | - | - | -
Cc1cccc(NC(=O)CSC2=Nc3ccccc3C3=NC(CC(=O)NCc4cccs4)C(=O)N23)c1 (centres undefined) | - | - | - | . | . | -
Cn1nnnc1N=N/C(=N/Nc1ccccc1)c1ccccc1 | 1.58µM | 1.26µM | 28.2µM | - | - | .
C/C(=N\NS(=O)(=O)c1ccc(Cl)c([N+](=O)[O-])c1)c1ccc(C)o1 | ? | 79µM | - | - | - | -[12.7 µM]
Cn1cnnc1SCC(=O)Nc1ccc(C#N)cc1 | - | - | - | . | . | -
CCc1ccc(Nc2n[n+](C)c(-c3ccncc3)s2)cc1 | 56µM | 56µM | - | - | - | .
SMILES | JMJD2A Tudor inh | BAZ2B block | HP1b chromo inh | CtBP-E1A blk | Six1-Eya2 inh | G9a inh
CC(=O)c1cccc(NC(=O)CN2C(=O)CC(c3ccc(C)cc3C)=Nc3ccccc32)c1 | ? | - | - | . | . | ?
CCNc1ccc(N=Nc2c(C)n(C)n(-c3ccccc3)c2=O)cc1 | - | 31.6µM | - | - | - | ?
CSc1cccc(NC(=S)N2CCC(N(C)C3CCCCC3)CC2)c1 | - | - | - | - | - | 50.1µM
COc1ccc(C(=O)Nc2cc(C)on2)cc1[N+](=O)[O-] | - | - | - | - | - | -
O=S(=O)(N=C1C=CC(=NS(=O)(=O)c2ccccc2)c2ccccc21)c1ccccc1 | . | . | . | - | - | .
Cc1cc(NC(=O)c2oc3c(c2C)-c2[nH]ncc2CC3)ccc1Br | - | - | - | . | . | ?
COc1ccc(Nc2ccc3c(c2)=NC2(CCCCC2)[N+]=3[O-])cc1 | 22µM | 40µM | ? | - | - | ?
CCC(C)S(=O)(=O)c1oc(-c2cccs2)nc1S(=O)(=O)c1ccccc1 (centres undefined) | - | - | - | . | . | 18µM
NC(=O)CSc1nnc(-c2ccc(S(=O)(=O)N3CCCC3)cc2)n1Cc1ccco1 | - | - | - | - | - | ?
C[C@H](NC(N)=O)C(=O)Nc1ccc(N2CCOCC2)c(S(=O)(=O)Nc2ccc(Cl)cc2)c1 | ? | ? | ? | - | - | 1µM
COc1ccc(C(CC(=O)NCc2ccccc2)Sc2n[nH]c(-c3ccccc3)n2)cc1 (centres undefined) | - | - | - | . | - | -
O=C(O)C(Cc1c[nH]c2ccccc12)NS(=O)(=O)c1cccc(Cl)c1Cl (centres undefined) | - | 89µM | - | . | - | -
CCCCOc1ccc(NC(=O)CCSc2nccn2C)cc1 | 3.16µM | ? | - | - | - | 11.2µM
COc1cccc(CNc2ccc(S(N)(=O)=O)cc2)c1OC | - | - | - | - | - | -[12.7 µM]
Cc1[nH]c2ccccc2c1/C=N/Nc1ccc([N+](=O)[O-])cc1 | - | ? | ? | - | - | 8.9µM
CCOC(=O)N1CCN(c2ccc(Cl)cc2)CC1 | - | - | - | - | - | -
COCCNCCCOc1ccc(Cl)cc1Br | 7.9µM | 50µM | ? | . | - | 11µM
O=C1C=CC(=O)N1c1ccccc1N1C(=O)C=CC1=O | 2.8µM | . | 2.8µM | - | - | .
CC1=C(C(=O)Nc2cccnc2)C(c2ccc(C)cc2)n2nc(SCc3ccccc3F)nc2N1 (centres undefined) | - | - | - | . | . | -
CCCC(C)C(=O)Nc1ccc(S(=O)(=O)N2CCCC2)cc1 (centres undefined) | - | - | - | - | - | 71µM
O=C(C1CCN(S(=O)(=O)c2ccc(Br)s2)CC1)N1CCN(c2cccc(C(F)(F)F)c2)CC1 | - | - | - | . | . | -
CCOC(=O)c1ccccc1NC(=O)c1c(C)oc2ncnc(N3CCOCC3)c12 | - | - | - | . | . | -
O=C(Cc1ccc(Cl)cc1)Nc1nnc2n1CCS2 | ? | 56µM | - | . | . | ?
NCC(c1ccco1)c1c[nH]c2ccccc12 (centres undefined) | - | - | - | - | - | -
O=[N+]([O-])c1ccc(Sc2cccc[n+]2[O-])c2nonc12 | 20µM | 56µM | 7.9µM | -68 | -68 | 0.5µM
COc1ccc2c(CC(=O)Nc3ccc(C)cc3)coc2c1 | - | - | - | . | . | -
O=C(NC1CCSc2ccccc21)c1cc([N+](=O)[O-])ccc1N1CCOCC1 (centres undefined) | - | - | - | - | - | 56.2µM
COc1cc(-c2cc3n(C)c(C)c(CCC(=O)NCc4ccccc4)c(=O)n3n2)cc(OC)c1OC | - | - | - | . | . | -
